# Measurements: PubChem BioAssay (NCI)
# About 83,000 compounds went through this panel and 20% of them were active in at least one assay; those are over-represented in the sample as a whole.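 The endpoint reported here, percent growth, reads 100 for growth as untreated, 0 for no net growth and -100 for all cells dead.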 Unmarked numbers belong to inactive results. The source made the active and inactive calls. The calls were made as follows: active = growth percent below 10; inactive = the rest.
# Assays:
# Assay in all cases: NCI-60 one-dose screen, 48 h (100 = growth as untreated, 0 = no growth, -100 = all killed)
# Conditions in all cases: 10 µM unless noted
# NCI-H23 lung = system: NCI-H23 lung
# NCI-H226 lung = system: NCI-H226 lung
# NCI-H322M lung = system: NCI-H322M lung
# HOP-62 NSCLC = system: HOP-62 NSCLC
# HOP-92 NSCLC = system: HOP-92 NSCLC
# NCI-H522 lung = system: NCI-H522 lung
# A549/ATCC NSCLC = system: A549/ATCC NSCLC
# 786-0 renal = system: 786-0 renal
# COLO 205 colon = system: COLO 205 colon
# NCI-H460 lung = system: NCI-H460 lung
Compound,growth (NCI-H23 lung),growth (NCI-H226 lung),growth (NCI-H322M lung) [%],growth (HOP-62 NSCLC),growth (HOP-92 NSCLC),growth (NCI-H522 lung),growth (A549/ATCC NSCLC) [%],growth (786-0 renal),growth (COLO 205 colon),growth (NCI-H460 lung) [%]
COCCn1cc(-c2csc(-c3c[nH]c4ccc(F)cc34)n2)c2cccnc21,34.8%,57.5%,63.2,44%,38%,-11.7% (active),22.1,40.4%,11.5%,
C=C[C@@]1(C)CC(=O)[C@@H](C(C)(C)c2cn(C)c3ccc(Br)cc23)C[C@@H]1O[Si](C)(C)C(C)(C)C,98.3%,83.9%,101,111%,83.6%,94.4%,102,97.4%,104%,
CNCCCNc1nc2ccccc2c2c(=O)c3cc(Cl)ccc3sc12,70.1%,101%,70.4,60.5%,9.37% (active),17.6%,17.8,52.7%,-84.4% (active),
Cc1nn(C)c2ncnc(N/N=C/c3cccc(O)c3O)c12,20.8%,42.7%,14.7,4.24% (active),23.3%,19.9%,20.9,2.11% (active),-3.31% (active),
COCCOC(C)C(/C=N/NC(N)=S)=N/NC(N)=S (stereo not drawn),49.8%,72.2%,89.8,72.4%,101%,94.5%,78.3,99.3%,90.6%,
O=C1OCC2=C1C(c1ccccc1)c1cc3c(cc1N2CCO)OCCO3 (stereo not drawn),30.9%,15.8%,48.7,27.3%,44.5%,-47.4% (active),23.6,20.8%,-47.6% (active),
O=C(CSc1nnnn1-c1ccccc1)Nc1ccc(Oc2ccccc2)cc1,101%,87.5%,114,95.6%,75%,79.3%,101,102%,110%,
O=C(/C=C/c1cn(-c2ccccc2)nc1-c1ccccc1)CCC(=O)NO,99.3%,93.9%,106,93.3%,109%,79.5%,91.5,97.3%,107%,
O=C(C1=Cc2cc3ccccc3n2Cc2cnnn21)c1ccc(F)cc1,98.9%,98.8%,99.1,109%,102%,91.3%,96.3,99.1%,117%,
Cc1[nH]n(-c2cccc(Cl)c2)c(=O)c1/C=C1\C=c2ccccc2=CC1=O,-1.95% (active),1.04% (active),84.1,-57.9% (active),-2.07% (active),-11.3% (active),60.4,-46.8% (active),-83.5% (active),
CC(C)n1c2ccc(Br)cc2c2c3c(c4c5ccccc5ccc4c21)C(=O)NC3=O,93.7%,95.5%,70.9,94.6%,117%,,98.3,101%,101%,89.9
N#Cc1c(-c2ccccc2)cc(-c2ccccc2)n(CCCCC(=O)NO)c1=O,25.8%,9.98% (active),92.2,21.1%,15.7%,19.3%,41.7,7% (active),43.3%,
COc1cc(N2C(=O)[C@H](Cl)C2c2ccc(SC)cc2)cc(OC)c1OC (stereo partly drawn),16.7%,53.8%,42.9,23.1%,-0.311% (active),-7.37% (active),11.1,-0.223% (active),-45.6% (active),
CC1SC(c2ccccc2O)N(NC(=O)CCC(=O)c2nc3ncccc3[nH]2)C1=O (stereo not drawn),86.5%,80.7%,93.4,87.8%,79.2%,95.5%,96.2,90.3%,110%,
C/C(=N\Nc1ccccc1)c1ccc(NC2=CC(=O)c3ccccc3C2=O)cc1,21.4%,80.8%,79,46.1%,113%,42.9%,48.5,94.1%,88.2%,
Cn1cc(-c2nc3c(F)cc4[nH]ncc4c3c3c2CCCC3)c(C(F)(F)F)n1,37.7%,67.3%,47.6,31%,-7.54% (active),0.529% (active),17.3,42.7%,35.6%,
O=C(/C=C/c1cccc(Oc2ccccc2)c1)c1ccc(Nc2nc(Nc3ccc(F)cc3)nc(Nc3ccc(Cl)cc3)n2)cc1,77.1%,113%,93.8,104%,-6.77% (active),109%,90.2,96.1%,103%,
N#Cc1ccc(/C=C/c2cn(-c3ccccc3)nc2-c2cccc([N+](=O)[O-])c2)cc1,56.4%,6.28% (active),62.9,37.8%,74.6%,20.1%,49.5,58.7%,83.6%,
O=C(OCc1ccc2c(Cl)cc(Cl)c(O)c2n1)N1CCN(C(=O)c2cc3ccccc3[nH]2)CC1,47.1%,28.3%,37.5,20%,14.7%,22.1%,10.8,44.2%,39%,
O=c1oc2ccccc2cc1-c1nn(-c2ccccc2)cc1-c1nn[nH]n1,101%,92.8%,100,90.8%,92.2%,94.6%,97.7,104%,108%,
CC1(/C=C/c2ccc(-c3ccccc3)cc2)CCn2cnc3ncnc(c32)N1O (stereo not drawn),13%,17%,26.9,19.6%,52.3%,26%,15.6,1.88% (active),28%,
CC(O)CNC(Cc1ccccc1)c1ccc2c(c1)OCO2 (stereo not drawn),98.5%,90%,93.6,60.9%,67.2%,71.9%,84.6,83%,71.4%,
N#Cc1c(-c2ccccc2)nc2c(c(-c3ccccc3)nn2-c2ccccc2)c1-c1ccc(N2CCCCC2)cc1,93.9%,89.1%,97.2,95.9%,98.7%,98.6%,87.9,98.5%,104%,
COc1cc(/C=C/C(=O)c2cccc(-n3cc(-c4ccc(Cl)cc4)[nH]c3=O)c2)ccc1O,97.5%,101%,92.6,130%,56.9%,23.4%,77.3,84.3%,124%,
COc1ccc(/C=C(\C(=O)NCc2cccnc2)S(=O)(=O)c2ccccc2)cc1OC,37.1%,74.6%,41.3,50.7%,43.5%,-4.24% (active),45.7,20.8%,30.2%,
O=[N+]([O-])c1ccccc1Nc1ccc2ccccc2c1,97.7%,97.1%,108,82.7%,82.9%,87.8%,47.8,83.5%,72.5%,
N#Cc1c(-c2cccc(Cl)c2)cc(-c2cccnc2)[nH]c1=O,85.6%,87.9%,94.4,69.5%,80.2%,,93,96.7%,93.4%,96.3
